An excerpt weighted towards active compounds, which were near 17% of everything screened.
S2 tox – Viability Counterscreen for Primary qHTS for Inhibitors of ATXN expression; S2 cells (HEK-293 line with an ATXN2-luciferase reporter) viability, CellTiter-Fluor protease fluorescence, 24 h; Potency, µM (titrated, usually from 56.7 µM), most hits filed as cytotoxic; 400,000 compounds, 0.49% hits; AID 651635, 2014; note: nearly all actives have a fitted effect of over 40% in size
ATXN2 expr inh – Primary qHTS for Inhibitors of ATXN expression | HEK-293 ATXN2-luciferase reporter, luminescence, 24 h | Potency, µM (highest dose often 57 µM), hits mostly inhibitors | 360,000 compounds, 0.72% hits | AID 1745845, 2022; note: nearly all actives have a fitted effect of over 55% in size
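qHTS (up to 57 uM final) was run with 24 h compound exposure of reporter cells at 37 °C. Each well was multiplexed: SteadyGlo luminescence measured ATXN2-luciferase expression after a fluorogenic Gly-Phe-AFC viability readout (25 uM final).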
TDP1 cell noCPT – qHTS for Inhibitors of human tyrosyl-DNA phosphodiesterase 1 (TDP1): qHTS in cells in absence of CPT; AID 686978, 2013; 420,000 compounds, 15% hits; Potency, µM (top dose mostly 46.2 µM), most hits filed as inhibitors; DT40 Tdp1-/- hTDP1 cells, no CPT, ATP luminescence, 48 h; note: nearly all actives have a fitted effect of over 55% in size
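Luminescent ATP content (CellTiter-Glo) served as the growth readout. Knockout chicken DT40 cells expressing human TDP1 were exposed to compounds without camptothecin for a minimum 48 hr at 37 °C.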
TGFb inhibitor – qHTS for Inhibitors of TGF-b. HepG2 CAGA-GFP TGF-b/SMAD3 reporter, GFP fluorescence, 18 h; TGF-beta stimulated, 500 pg/mL final. 410,000 compounds, 1.2% hits. AID 588855, 2011. Potency, µM (top dose mostly 46.1 µM), most hits filed as inhibitors; note: nearly all actives have a fitted effect of over 65% in size
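Inhibition of TGF-beta-driven CAGA-GFP reporter expression in HEPG2 cells is measured by cellular GFP fluorescence after 18 h stimulation with 500 pg/mL recombinant TGF-beta in 1% FBS medium at 37 degrees C.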
DT40 TDP1 CPT – qHTS for Inhibitors of human tyrosyl-DNA phosphodiesterase 1 (TDP1): qHTS in cells in presence of CPT. chicken DT40 Tdp1-/-;hTDP1 cells + 20 nM CPT, ATP luminescence, 48 h. 420,000 compounds, 12% hits. Potency, µM (titrated, usually from 46.2 µM), actives largely listed as inhibitors; note: nearly all actives have a fitted effect of over 55% in size
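Chicken DT40 Tdp1-/- cells complemented with human TDP1, 400 cells/well, exposed to compounds plus 20 nM camptothecin for at least 48 h at 37 C; viability read as ATP content by CellTiter-Glo luminescence.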
HepG2 viability – qHTS for Inhibitors of TGF-b: Cytotox Counterscreen; Potency, µM (titrated, usually from 46.1 µM), hits mostly cytotoxic; 410,000 compounds, 0.76% hits; AID 588856, 2011; HepG2 CAGA-GFP viability, ATP luminescence, 18 h
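CellTiter-Glo luminescence gave cytotoxicity after 18 hours at 37 degrees C. The cells were HepG2 CAGA-GFP in 1% FBS DMEM, stimulated with 500 pg/mL TGF-beta after compound addition. %Activity was normalised to no-cell wells (complete cell-killing) and DMSO (no toxicity), and curves were fitted and classified.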
Each line names hits and unclear results; the compound was inactive in the other large screens; ! = a repeat was not active. Calls come from the whole dose curve; as a rule, active = well fitted curve in the direction sought with a large enough effect; inconclusive = small, poorly fitted or top-dose-only effect, or another doubt; inactive = no such curve, though single readings can be large; an effect the other way counts as inactive or inconclusive.

CCN(C(=O)COC(=O)CCCOc1ccc(Cl)cc1C)c1c(N)n(Cc2ccccc2)c(=O)[nH]c1=O	S2 tox inconclusive, TDP1 cell noCPT 16µM, TGFb inhibitor inconclusive, DT40 TDP1 CPT 15µM (no result: ATXN2 expr inh)
Cc1ccn2c(Nc3ccc(C(C)C)cc3)c(-c3cccnc3)nc2c1	ATXN2 expr inh inconclusive, TDP1 cell noCPT inconclusive, TGFb inhibitor inconclusive, DT40 TDP1 CPT inconclusive (no result: S2 tox)
CC1CCCCN1CCCNC(=O)c1nn(C)c2c1CSc1ccccc1-2 (stereo not given)	TDP1 cell noCPT inconclusive, DT40 TDP1 CPT inconclusive
CC1(C)CC(=O)C2=C(C1)OC1=C(C(=O)CC(C)(C)C1)C2c1ccc(O)cc1O	S2 tox inconclusive, TDP1 cell noCPT 4µM, TGFb inhibitor 7.1µM, DT40 TDP1 CPT 2µM, HepG2 viability 7.1µM
COc1ccc(C2C3=C(CC(C)(C)CC3=O)Oc3ncn4nc(-c5cccnc5)nc4c32)cc1 (stereo not given)	none
Nc1ccc(C(=O)OCC(=O)N2CCc3ccccc3C2)cc1[N+](=O)[O-]	TDP1 cell noCPT inconclusive
CCOc1c(/C=C(\C#N)C(N)=O)c2ccccc2n1CC	S2 tox inconclusive, TDP1 cell noCPT inconclusive, DT40 TDP1 CPT inconclusive
O=C(CNC(=S)NC(=O)c1cccc([N+](=O)[O-])c1)c1ccccc1	none
Cc1ccc(C(C(=O)NCc2ccccc2)N(Cc2ccco2)C(=O)c2snc(C(N)=O)c2N)o1 (stereo not given)	TDP1 cell noCPT 15µM, DT40 TDP1 CPT inconclusive
Cc1ccc(C(=O)O)cc1NC(=O)c1nsc2ccccc12	none (no result: S2 tox, ATXN2 expr inh, TGFb inhibitor)
CN(C)/C=C/C(=O)c1ccc2noc(-c3cccc(F)c3)c2c1	S2 tox inconclusive, TDP1 cell noCPT inconclusive (no result: ATXN2 expr inh)
CCOc1ccc(OCC)c(NC(=O)C2CCN(S(=O)(=O)c3cn(C)cn3)CC2)c1	TGFb inhibitor inconclusive (no result: S2 tox, ATXN2 expr inh)
c1ccc(-c2csc3ncnc(N4CCc5ccccc5C4)c23)cc1	TDP1 cell noCPT 16µM, TGFb inhibitor inconclusive, DT40 TDP1 CPT inconclusive
COc1ccc(C(CNc2ncnc3sc(C)c(C)c23)N(C)C)cc1 (stereo not given)	ATXN2 expr inh inconclusive, TDP1 cell noCPT 23.1µM, DT40 TDP1 CPT inconclusive
COC(=O)c1sccc1S(=O)(=O)Nc1ccc(N2CCCCC2)cc1	S2 tox inconclusive, TDP1 cell noCPT 16µM, DT40 TDP1 CPT inconclusive
CCc1ccc2cc3c(cc2n1)C(=O)c1ccccc1-3	TDP1 cell noCPT inconclusive, TGFb inhibitor inconclusive
COc1ccc(/C=N/NC(=O)c2[nH]c3ccc(Br)cc3c2-c2ccccc2)cc1	TDP1 cell noCPT 0.92µM, TGFb inhibitor inconclusive, DT40 TDP1 CPT 0.82µM
CCCOC(=O)CSC1=C(C#N)C(c2ccc3c(c2)OCO3)CC(=O)N1 (stereo not given)	TDP1 cell noCPT 23µM, DT40 TDP1 CPT 18µM
CCN1CCN(C(=O)CNC(=O)c2nn(-c3ccc(OC)cc3)c(=O)c3ccccc23)CC1	none
COCCn1c(C)cc(C2=NNC(=NC(C)(C)C)SC2)c1C	TDP1 cell noCPT 18.4µM
CCN(CC)S(=O)(=O)c1ccc2[nH]cc(C(=O)NCCC3=CCCCC3)c(=O)c2c1	S2 tox inconclusive, TDP1 cell noCPT 18µM, TGFb inhibitor inconclusive, DT40 TDP1 CPT 10µM
O=S(=O)(c1ccccc1)N1CCCC1c1nc2ccccc2s1 (stereo not given)	TDP1 cell noCPT 18µM, DT40 TDP1 CPT inconclusive
CCCCN(CC)C(=O)Cn1ncc2c3ccccc3n(CCC)c2c1=O	TDP1 cell noCPT 23µM, TGFb inhibitor inconclusive, DT40 TDP1 CPT inconclusive
C=C(C)C(COc1c2occc2cc2ccc(=O)oc12)OC(C)(C)C(O)COc1c2occc2cc2ccc(=O)oc12 (stereo not given)	S2 tox inconclusive, TDP1 cell noCPT 15µM, DT40 TDP1 CPT 13µM
O=C(CSc1nc(-c2ccccc2)c(-c2ccccc2)[nH]1)N1CCN(S(=O)(=O)c2ccccc2)CC1	TDP1 cell noCPT 18µM, DT40 TDP1 CPT 18µM
CCc1ccc(NC(=O)CN2C(=O)CC(c3ccccc3)Sc3ccccc32)cc1 (stereo not given)	none (no result: TDP1 cell noCPT, DT40 TDP1 CPT)
COc1ccc(OC)c(-c2nnc3n(Cc4ccc(C)cc4)c(=O)c4ccccc4n23)c1	TDP1 cell noCPT 18.4µM, DT40 TDP1 CPT 10.3µM
CCOC(=O)Cn1c(=N)n(Cc2ccccc2)c2ccccc21	none
COc1ccc(-c2noc(CSc3nnc(-c4ccccc4)n3C)n2)cc1	S2 tox inconclusive, TDP1 cell noCPT 15µM!, DT40 TDP1 CPT 23µM!
COCCNC(=O)c1onc(CSc2nc3ccccc3[nH]2)c1C(=O)NCCOC	TDP1 cell noCPT inconclusive, TGFb inhibitor inconclusive
O=c1[nH]c(C2CCN(S(=O)(=O)Cc3ccccc3)CC2)nc2c1nnn2Cc1cccc(Cl)c1	TDP1 cell noCPT 18µM, TGFb inhibitor inconclusive, DT40 TDP1 CPT 16µM
Cc1cc(-c2nnc3n2N=C(c2ccc(-c4ccccc4)cc2)CS3)n[nH]1	S2 tox inconclusive, ATXN2 expr inh inconclusive, TDP1 cell noCPT 14.6µM, TGFb inhibitor inconclusive, DT40 TDP1 CPT 23.1µM
CCOC(=O)[C@]12CCC=C1N(Cc1ccccc1)C(=O)[C@H](CC(=O)NCCc1ccccc1OC)C2	TDP1 cell noCPT inconclusive, DT40 TDP1 CPT inconclusive (no result: TGFb inhibitor, HepG2 viability)
CCOc1cc(C(=O)Nc2ccccc2N2CCOCC2)ccc1OCC(=O)N1CCOCC1	TDP1 cell noCPT inconclusive, DT40 TDP1 CPT inconclusive
CCOC(=O)c1c(NC(=O)CSc2nnc(-c3c[nH]c4ccccc34)n2CCOC)sc2c1CCCC2	S2 tox inconclusive, TDP1 cell noCPT 15µM, DT40 TDP1 CPT 23µM
COc1ccc(-n2c(O)cnc2Nc2nc(C)cc(C)n2)cc1OC	none
CC(CNC(=O)c1ccc2c(c1)OCO2)c1ccc([N+](=O)[O-])cc1 (stereo not given)	TDP1 cell noCPT inconclusive
CCC(=O)OCC(=O)[C@@]1(OC(=O)CC)[C@H](C)C[C@@H]2[C@H]3CCC4=CC(=O)C=C[C@]4(C)[C@]3(Cl)[C@@H](O)C[C@@]21C	none (no result: ATXN2 expr inh, TDP1 cell noCPT, TGFb inhibitor, DT40 TDP1 CPT, HepG2 viability)
O=C(CC(NC(=O)c1ccccc1)c1ccccc1)OCc1nc(-c2cccc(Cl)c2)no1 (stereo not given)	none (no result: S2 tox, ATXN2 expr inh)
Cc1ccc(N2CC(C(=O)N3CCN(c4ccccn4)CC3)CC2=O)cc1 (stereo not given)	none
FC(F)(F)c1cccc(Cn2c3[n+](c4ccc(C(F)(F)F)cc42)CCCCC3)c1	TDP1 cell noCPT 23µM, DT40 TDP1 CPT inconclusive
COc1ccc(NC(=O)C(=O)NCC2CCCN2S(=O)(=O)c2ccc(C)cc2)cc1 (stereo not given)	S2 tox inconclusive, TDP1 cell noCPT 0.018µM, TGFb inhibitor inconclusive, DT40 TDP1 CPT 0.0058µM
CCOC(=O)N1CCN(C(=O)c2ccc3c(c2)N=C(CC)c2cc(C)ccc2S3)CC1	S2 tox inconclusive, TDP1 cell noCPT 10µM, TGFb inhibitor inconclusive, DT40 TDP1 CPT 16µM
